Consider 20 compounds from PubChem BioAssay.

The nature of assay [1]: antimalarial activity against Dd2 strain (AID 2302;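 active means growth inhibition above 50% at the single 2 µM test dose, taken to imply half-maximal potency below 2 µM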;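 further: 0% = DMSO untreated growth and 100% = chloroquine plus artemisinin killed control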). The settings on record: P. falciparum Dd2 in RBCs, LDH growth readout, 72 h; at 2 µM; stronger effect = higher value.
A short description of assay [2]: human hepatoma cell viability loss – ATP luminescence, cytotoxicity control for P. falciparum antimalarial project, primary screen (AID 2303;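 active means inhibition above 50%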;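 further: 0% = DMSO wells and 100% = digitonin-killed cells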). The conditions noted are these: HepG2 viability, 24-48 h, at 10 µM, stronger effect = higher value.
Assay [3] addresses L-lactate dehydrogenase (Plasmodium falciparum (isolate CDC / Honduras)) (UniProt Q27743). The experiment in a line: PfLDH activity inhibition – cell lysate, 3D7 strain, counter-screen for P. falciparum growth inhibition project (AID 2304).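 Further: 0% = vehicle and 100% = reference inhibitor.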 The conditions noted are these: P. falciparum 3D7 crude extract, LDH APAD/NBT absorbance; at 2 µM; stronger effect = higher value.
Assay [4] in a line: inhibition of 3D7 malaria parasite growth – strain 3D7 (AID 2306).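 Further: 0% = DMSO wells and 100% = chloroquine plus artemisinin control wells.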 The conditions noted are these: P. falciparum 3D7 erythrocytic growth, LDH absorbance, 72 h; at 2 µM; stronger effect = higher value.
Assay [5] addresses Calcium-dependent protein kinase 1 (Plasmodium falciparum (isolate 3D7)) (UniProt P62344). The experiment in a line: PfCDPK1 kinase inhibitors, biochemical, TCAMS library (AID 1159585; cut-off not given, nearly all actives have IC50 up to about 0.98 µM;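 further: inhibitors leave more ATP so luminescence rises with inhibition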). The settings on record: recombinant PfCDPK1, Kinase-Glo ATP depletion luminescence.
Assay [6] concerns the target Plasmodium falciparum protein kinase 6 (PK6, PF3D7_1337100) (UniProt Q8IDW1). Description: PfPK6 kinase inhibitors, biochemical, TCAMS library (AID 1159586). The conditions noted are these: recombinant PfPK6, Kinase-Glo ATP depletion luminescence.
Assay [7] has as its target Protein kinase 7 (PK7), Plasmodium falciparum 3D7 (PF3D7_0213400) (UniProt Q7YTF7). The experiment in a line: inhibition of Plasmodium PK7 catalytic activity – biochemical, TCAMS antimalarial set, Kinase-Glo luminescence (AID 1159587). The settings on record: recombinant PfPK7, Kinase-Glo ATP depletion luminescence.
Assay [8] has as its target Calcium-dependent protein kinase 4 (Plasmodium falciparum (isolate 3D7)) (UniProt Q8IBS5). The experiment in a line: PfCDPK4 kinase inhibitors, biochemical, TCAMS library (AID 1159588; cut-off not given, nearly all actives have IC50 up to about 0.91 µM). The conditions noted are these: recombinant PfCDPK4, Kinase-Glo ATP depletion luminescence.

“And” between values parts separate entries of the source, which are not always exact repeats. Identical values can stand only once. For some of these results: Results with a measured potency or affinity are listed apart. More than one record can exist for a structure, and the calls need not agree. The source made the active and inactive calls. Unless noted, how the calls were made is not given here.

Chain of Calcium-dependent protein kinase 1 (Plasmodium falciparum (isolate 3D7)) (P62344 whole entry, looked up): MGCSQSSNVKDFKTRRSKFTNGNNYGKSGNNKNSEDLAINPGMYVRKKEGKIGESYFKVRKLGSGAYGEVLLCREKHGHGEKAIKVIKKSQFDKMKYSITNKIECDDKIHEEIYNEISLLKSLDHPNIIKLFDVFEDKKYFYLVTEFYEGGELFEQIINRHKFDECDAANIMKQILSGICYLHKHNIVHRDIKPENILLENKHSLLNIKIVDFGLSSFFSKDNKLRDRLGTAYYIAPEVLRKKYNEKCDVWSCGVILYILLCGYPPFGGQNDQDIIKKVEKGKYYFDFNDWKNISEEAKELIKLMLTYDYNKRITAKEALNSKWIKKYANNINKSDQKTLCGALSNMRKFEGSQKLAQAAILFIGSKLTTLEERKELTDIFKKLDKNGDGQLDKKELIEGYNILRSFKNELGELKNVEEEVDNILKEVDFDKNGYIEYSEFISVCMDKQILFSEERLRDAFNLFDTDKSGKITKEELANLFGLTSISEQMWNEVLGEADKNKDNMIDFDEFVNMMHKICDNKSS
Chain of Protein kinase 7 (PK7), Plasmodium falciparum 3D7 (PF3D7_0213400) (Q7YTF7 1-343): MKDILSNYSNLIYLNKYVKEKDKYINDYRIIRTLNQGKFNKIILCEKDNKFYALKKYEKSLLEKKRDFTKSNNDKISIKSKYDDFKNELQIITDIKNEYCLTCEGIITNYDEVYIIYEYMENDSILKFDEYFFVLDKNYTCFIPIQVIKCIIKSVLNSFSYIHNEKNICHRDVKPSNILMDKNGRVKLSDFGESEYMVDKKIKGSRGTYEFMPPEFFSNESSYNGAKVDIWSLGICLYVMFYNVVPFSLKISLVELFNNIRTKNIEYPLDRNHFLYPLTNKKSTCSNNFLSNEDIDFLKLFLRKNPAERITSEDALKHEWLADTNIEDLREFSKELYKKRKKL
Chain of Plasmodium falciparum protein kinase 6 (PK6, PF3D7_1337100) (Q8IDW1 1-305): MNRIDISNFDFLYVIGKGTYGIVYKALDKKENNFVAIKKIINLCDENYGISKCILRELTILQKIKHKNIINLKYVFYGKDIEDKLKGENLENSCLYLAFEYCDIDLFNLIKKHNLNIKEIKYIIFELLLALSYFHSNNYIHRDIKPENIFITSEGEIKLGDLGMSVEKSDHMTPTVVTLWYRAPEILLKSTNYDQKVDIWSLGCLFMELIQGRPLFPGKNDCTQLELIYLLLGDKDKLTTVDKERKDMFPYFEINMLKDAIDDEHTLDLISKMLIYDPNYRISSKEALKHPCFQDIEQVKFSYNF
Chain of L-lactate dehydrogenase (Plasmodium falciparum (isolate CDC / Honduras)) (Q27743 whole entry, looked up): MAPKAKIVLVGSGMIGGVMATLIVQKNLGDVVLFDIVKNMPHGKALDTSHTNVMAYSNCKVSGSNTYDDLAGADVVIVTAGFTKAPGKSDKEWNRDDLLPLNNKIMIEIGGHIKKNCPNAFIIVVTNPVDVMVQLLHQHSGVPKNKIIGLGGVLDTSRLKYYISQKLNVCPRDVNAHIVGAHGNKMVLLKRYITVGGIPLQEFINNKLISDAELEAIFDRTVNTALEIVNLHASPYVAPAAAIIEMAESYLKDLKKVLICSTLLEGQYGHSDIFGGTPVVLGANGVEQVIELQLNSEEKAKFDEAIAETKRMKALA
Chain of Calcium-dependent protein kinase 4 (Plasmodium falciparum (isolate 3D7)) (Q8IBS5 whole entry, looked up): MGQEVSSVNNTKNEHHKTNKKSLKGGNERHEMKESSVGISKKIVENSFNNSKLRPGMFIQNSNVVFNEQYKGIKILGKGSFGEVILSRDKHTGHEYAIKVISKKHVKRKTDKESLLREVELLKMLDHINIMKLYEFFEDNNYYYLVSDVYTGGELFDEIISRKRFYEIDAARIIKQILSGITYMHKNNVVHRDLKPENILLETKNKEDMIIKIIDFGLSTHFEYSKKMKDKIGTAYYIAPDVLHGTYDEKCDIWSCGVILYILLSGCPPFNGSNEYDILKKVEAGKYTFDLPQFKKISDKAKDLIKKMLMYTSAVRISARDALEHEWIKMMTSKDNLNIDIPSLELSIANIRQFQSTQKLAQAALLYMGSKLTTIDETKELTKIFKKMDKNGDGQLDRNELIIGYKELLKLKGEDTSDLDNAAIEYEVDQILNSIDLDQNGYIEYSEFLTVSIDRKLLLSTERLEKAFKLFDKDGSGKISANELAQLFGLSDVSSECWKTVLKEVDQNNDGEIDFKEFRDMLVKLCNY

Consider `O=C(Nc1ccccc1C(F)(F)F)NC1CCC(CN2CCC(c3c[nH]c4ccccc34)CC2)CC1` (stereo not given), for which the growth inhibition is 12% (inactive) and 42% (inactive) in assay [1]; 86% (active) and 96% (active) in assay [4]. In addition, the inhibition in assay [2] was 34% (inactive) and 46% (inactive); in assay [3], -3% (inactive). Moreover, the outcome in assay [5], in assay [6], in assay [7] and in assay [8] was inactive.

For `CC(Cc1ccc(OCCCCOc2ccccc2)cc1)NCCCN1CCOCC1` (stereo not given), the growth inhibition in assay [1] was 78% (active); in assay [4], 98% (active). The values for the inhibition in assay [2] and in assay [3] were 98% (active) and -2% (inactive), respectively. Besides, the outcome in assay [5], in assay [6], in assay [7] and in assay [8] was inactive.

As for `O=C(NCCC1CCN(CCc2c[nH]c3ccccc23)CC1)Nc1ccc(Cl)c(Cl)c1`, the growth inhibition in assay [1] was 5% (inactive); in assay [4] it was 101% (active). Besides, the inhibition in assay [2] is 18% (inactive); in assay [3], -2% (inactive). Further, the outcome in assay [5], in assay [6], in assay [7] and in assay [8] was inactive.

Regarding `Cc1[nH]c2ccccc2c1C1=CCN(CCCCC2(C)C(=O)Nc3cccc(F)c32)CC1` (stereo not given), the figures for the growth inhibition in assay [1] and in assay [4] were 90% (active) and 95% (active), respectively. Also, the inhibition is 9% (inactive) in assay [2] and -4% (inactive) in assay [3]. For the same compound, the result in assay [5], in assay [6], in assay [7] and in assay [8] was inactive.

For the compound `Cc1c(C(=O)N[C@@H](C)c2ccccc2)c2cc(O)c(Br)cc2n1C1CCCCC1`, the growth inhibition is 95% (active) in assay [1] and 98% (active) in assay [4]. The inhibition in assay [2] is 4% (inactive); in assay [3] it was -6% (inactive). Besides, the result in assay [5], in assay [6], in assay [7] and in assay [8] was inactive.

Turning to `CCCCC1(NC(=O)[C@H](CC(C)C)Nc2ccc(C#N)c3ccccc23)CCCCC1`, the growth inhibition in assay [1] was 47% (inactive); in assay [4], 96% (active). Also, the values for the inhibition in assay [2] and in assay [3] were 37% (inactive) and 5% (inactive), respectively. Moreover, the outcome in assay [5], in assay [6], in assay [7] and in assay [8] was inactive.

As for `COC(=O)c1ccc(CC(C)NCC(O)c2ccccc2Cl)cc1` (stereo not given), the growth inhibition in assay [1] is 55% (active); in assay [4], 94% (active). The inhibition in assay [2] and in assay [3] was 1% (inactive) each time. The result in assay [5], in assay [6], in assay [7] and in assay [8] was inactive.

As to `Cc1nc2ccccc2n1C1C[C@H]2CC[C@@H](C1)N2Cc1nccn1-c1ccccc1` (stereo not given in full), the growth inhibition in assay [1] is 96% (active); in assay [4] it was 94% (active). The inhibition in assay [2] was 0% (inactive); in assay [3], -4% (inactive). In addition, the outcome in assay [5], in assay [6], in assay [7] and in assay [8] was inactive.

For the compound `CO/C=C(/C(=O)OC)c1ccccc1Oc1cc(Oc2ccccc2C#N)ncn1`, the growth inhibition in assay [1] and in assay [4] was 98% (active) each time. The inhibition was 7% (inactive) in assay [2] and 3% (inactive) in assay [3]. In addition, the result in assay [5], in assay [6], in assay [7] and in assay [8] was inactive.

As for `CC[C@H]1CN2CC[C@H]1C[C@H]2[C@H](O)c1cc(-c2cccc(F)c2)nc2ccc(OC)cc12`, the growth inhibition in assay [1] is 97% (active); in assay [4] it was 99% (active). The figures for the inhibition in assay [2] and in assay [3] were 34% (inactive) and 5% (inactive), respectively. Besides, the result in assay [5], in assay [6], in assay [7] and in assay [8] was inactive.

Take `CNCC(O)c1cc(Cl)c(Cl)cc1C` (stereo not given): the results for the growth inhibition in assay [1] and in assay [4] were 88% (active) and 98% (active), respectively. Also, the inhibition was 0% (inactive) in assay [2] and 2% (inactive) in assay [3]. Besides, the outcome in assay [5], in assay [6], in assay [7] and in assay [8] was inactive.

As to `CC(Cc1ccc(OCCCCOc2ccccc2)cc1)NCCCn1ccnc1` (stereo not given), the growth inhibition in assay [1] and in assay [4] was 101% (active) each time. Further, the inhibition in assay [2] was 100% (active); in assay [3], 0% (inactive). In addition, the result in assay [5], in assay [6], in assay [7] and in assay [8] was inactive.

In the case of `O=C(NCCCCN1CCC(c2ccc3c(c2OCCO)CCCC3)CC1)c1sc(-c2ccc(C(F)(F)F)cc2)nc1CO`, the growth inhibition is 20% (inactive) in assay [1] and 95% (active) in assay [4]. Besides, the inhibition is 37% (inactive) in assay [2] and -6% (inactive) in assay [3]. The result in assay [5], in assay [6], in assay [7] and in assay [8] was inactive.

Consider `CCCCNC(c1ccc(Cl)cc1)C(O)c1ccc(Cl)cc1` (stereo not given), for which the growth inhibition in assay [1] is 98% (active); in assay [4] it was 99% (active). For the same compound, the inhibition in assay [2] was 13% (inactive); in assay [3], 4% (inactive). Moreover, the result in assay [5], in assay [6], in assay [7] and in assay [8] was inactive.

With `O=C(C=Cc1cccc(Cl)c1Cl)NC1CCC(CN2CCC(c3c[nH]c4ccccc34)CC2)CC1` (stereo not given), the growth inhibition in assay [1] was 78% (active) and 5% (inactive); in assay [4] it was 102% (active) and 83% (active). Moreover, the inhibition in assay [2] was 40% (inactive) and 33% (inactive); in assay [3] it was 6% (inactive) and -5% (inactive). For the same compound, the outcome in assay [5], in assay [6], in assay [7] and in assay [8] was inactive.

Regarding `Cc1cc2cc(CNCCc3ccccc3Br)ccc2nc1N`, the growth inhibition in assay [1] was 91% (active); in assay [4] it was 98% (active). The inhibition was 31% (inactive) in assay [2] and -1% (inactive) in assay [3]. In addition, the result in assay [5], in assay [6], in assay [7] and in assay [8] was inactive.

Turning to `COc1cc2nc(N(C)C3CCN(Cc4ccccc4)CC3)nc(N)c2cc1OC`, the growth inhibition in assay [1] was 93% (active); in assay [4] it was 99% (active). Moreover, the inhibition in assay [2] is 19% (inactive); in assay [3], 1% (inactive). Moreover, the outcome in assay [5], in assay [6], in assay [7] and in assay [8] was inactive.

As for `Oc1ccc(CN2CCN(CCOC(c3ccccc3)c3ccc(Cl)cc3)CC2)cc1Cl` (stereo not given), the growth inhibition in assay [1] was 97% (active); in assay [4], 98% (active). In addition, the inhibition in assay [2] is 11% (inactive); in assay [3], -3% (inactive). Further, the result in assay [5], in assay [6], in assay [7] and in assay [8] was inactive.

On to `O=C(/C=C/c1ccc(Cl)c(Cl)c1)NC1CCC(CN2CCC(c3c[nH]c4cc(C(F)(F)F)ccc34)CC2)CC1` (stereo not given), for which the growth inhibition in assay [1] was 38% (inactive) and 85% (active); in assay [4], 98% (active) and 102% (active). Also, the inhibition in assay [2] was 11% (inactive) and 40% (inactive); in assay [3] it was 1% (inactive) and 6% (inactive). For the same compound, the result in assay [5], in assay [6], in assay [7] and in assay [8] was inactive.

Consider `O=C(/C=C/c1ccc(Cl)c(Cl)c1)NC[C@@H]1CCC[C@H](CN2CCC(c3c[nH]c4ccccc34)CC2)C1`, for which the values for the growth inhibition in assay [1] and in assay [4] were 43% (inactive) and 98% (active), respectively. Further, the inhibition is 61% (active) in assay [2] and -4% (inactive) in assay [3]. Further, the outcome in assay [5], in assay [6], in assay [7] and in assay [8] was inactive.
